This passage reports outcome results from PubChem BioAssay AID1347383 (Zoeller Lab, School of Medicine, Boston University, 2020).

The source made the active and inactive calls.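 Rule for the calls: active = cell survival after UV exposure 2 SD above solvent-only control wells at 10 µM, confirmed on one or two repeats; inactive = the rest.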

This assay can be described thus: cell survival after pyrene fatty acid photosensitization – ZR-82 cells, Analyticon library, screen 2, phospholipid biosynthesis inhibitor project, primary screen (AID 1347383).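 Note: survival reflects blocked phospholipid synthesis cutting uptake of the phototoxic fatty acid; compound and fatty acid exposure 3 h then viability read next day.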 Particulars: ZR-82 CHO cells, pyrene-fatty acid UV killing, CellTiter Blue; at 10 µM; peroxisome-deficient CHO-K1 variant; with DGAT-1, DGAT-2 and ACAT inhibitors.
For the compound `CCCO[C@@H]1O[C@H](CO)[C@@H](O)[C@H](O)[C@H]1O[C@@H]1OC[C@@H](O)[C@H](O)[C@H]1O`, the outcome was inactive.

`COC1C(=O)CCC2(CO2)C1(O)C1(C)OC1CC=C(C)C` (centres undefined): the outcome was inactive.

`C=C[C@]1(C)C[C@](O)([C@@H]2OC2(C)C)Oc2c1c(=O)oc1cccc(CC)c21`: the outcome was inactive.

On to `COc1c(OC)c(OC)c2c(c1OC)c(=O)c1ccccc1n2C`, for which the outcome was inactive.

Consider `O=C1CC(c2ccc(O)cc2)Oc2cc(O)ccc21` (centres undefined), for which the result was inactive.

Regarding `COc1c2cccc(C)c2c(C=O)c2c(COC(C)=O)coc12`, the outcome was inactive.

Consider `C=C(CO)C1Cc2c(ccc3c(=O)c4c(oc23)COc2cc(O)c(OC)cc2-4)O1` (centres undefined), for which the result was inactive.

In the case of `COc1ccc(/C=C/C(=O)O)cc1O`, the result was inactive.

Regarding `CC1=C2C(=O)O[C@@H](c3ccoc3)[C@]2(C)CCC1=O`, the outcome was inactive.

On to `COc1cc(O)cc2c1C(=O)CC(c1ccc(O)cc1)O2` (centres undefined), for which the result was inactive.

For the compound `CC(=O)NC(Cc1c[nH]c2ccccc12)C(=O)O` (centres undefined), the result was inactive.

Consider `COc1cc(C(=O)/C(C)=C(\C)C(=O)c2ccc(O)c(OC)c2)ccc1O`, for which the outcome was inactive.

Turning to `COc1cc(O)cc2occ(-c3ccc(O)cc3O)c(=O)c12`, the result was inactive.

As to `CC1CC(O)/C=C/C(O)CCC(=O)Cc2c(Cl)c(O)cc(O)c2C(=O)O1` (centres undefined), the outcome was inactive.

On to `O=C1NC(Cc2c[nH]c3ccccc23)C(=O)NC1Cc1ccccc1` (centres undefined), for which the result was inactive.

On to `O=c1c(O)c(-c2ccccc2)oc2cc(O)cc(O)c12`, for which the result was inactive.

In the case of `CC1=C2C=C(CO)C(CO)CCC2(C)CCC1=O` (centres undefined), the outcome was inactive.

In the case of `O=C(/C=C/c1ccc(O)c(O)c1)N[C@@H](Cc1ccc(O)c(O)c1)C(=O)O`, the result was inactive.

For `C=C[C@@]1(C)CCC2=C(C1)C(=O)CC1[C@](C)(C(=O)O)CCC[C@]21C` (some centres undefined), the outcome was inactive.

As for `C/C=C(/C(=O)O)N1C(=O)C=C(C)C1=O`, the result was inactive.

`C=C(C)[C@@H]1Cc2cc3c(cc2O1)OC[C@@]1(O)c2ccc(O)cc2O[C@@H]31`: the result was inactive.

For `O=C(O)/C=C/c1ccccc1O`, the outcome was inactive.

Turning to `O=C1CC(c2ccc(O)c(O)c2)Oc2cc(O)cc(O)c21` (centres undefined), the outcome was inactive.

`C=C1C=CC(C(C)C)CCC(=C)C(O)CC1` (centres undefined): the result was inactive.

In the case of `CC(=O)/C=C(O)/C=C/c1ccc(O)cc1`, the outcome was inactive.

`CC(=O)O[C@H]1CC[C@H](C)[C@@]2(C)[C@H](OC(C)=O)c3c(C)coc3C(=O)[C@H]12`: the outcome was inactive.

With `CCC(C)C(=O)Oc1cc(C)ccc1C1(COC(=O)C(C)C)CO1` (centres undefined), the result was inactive.

As for `CC(C)CC(O)C(=O)NC(C)C(=O)NC(CC(C)C)C(=O)NCCCC(=O)O` (centres undefined), the result was inactive.

`C[C@H]1C=CC2=CCCC[C@@H]2[C@H]1CC[C@@H]1C[C@@H](O)CC(=O)O1`: the result was inactive.

On to `CC(C)=CCc1cc(C(=O)/C=C/c2ccc(O)cc2)c(O)cc1O`, for which the result was inactive.

Take `COc1cc(O)cc(O)c1C(=O)c1ccc(O)c(O)c1`: the result was inactive.

`CC[C@H]1C(=O)CC2C3CCC4C[C@@H](O)[C@]5(O)C[C@]4(CO5)C3CC[C@@]21C` (some centres undefined): the result was inactive.

`C=CCc1ccc(OC(C)Cc2cc(OC)c(OC)c(OC)c2)c(OC)c1` (centres undefined): the result was inactive.

In the case of `CC(C)(O)C1OC1C1=CC(=O)C2(C)OC2C1O` (centres undefined), the outcome was inactive.

With `CC(=O)C(C)C(O)C(C)c1ccc(CO)cc1/C=C/CO` (centres undefined), the outcome was inactive.

Consider `Cc1c(O)cc2c(c1O)C(=O)[C@@H](O)[C@H](c1ccc(O)c(O)c1)O2`, for which the outcome was inactive.

For `CC/C=C/C=C/C1(C)OC(=O)C(C(C)=O)=C1O` (centres undefined), the result was inactive.

Turning to `O=C(O)C(O)Cc1c[nH]c2ccccc12` (centres undefined), the result was inactive.

As for `C[C@@H]1O[C@@H](Oc2c(-c3ccc(O)cc3)oc3cc(O)cc(O)c3c2=O)[C@H](O)[C@H](O)[C@H]1O`, the result was inactive.
